Structures are written as SMILES. Screen size: about 340,000 compounds; about 5,100 (1.5%) were called active. The list comes from a sample in which actives are over-represented; it also holds similar structures and randomly drawn compounds. Values without a mark were called inactive.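 The calls were made as follows: active = mean Tm shift, scaled 0 neutral to 100 positive control, at about 1.3% or above, every replicate too (limit read from the data); inconclusive = no clear call, values can overlap the other calls; inactive = the rest.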

The target in this test is Fibroblast growth factor 22 (Homo sapiens) (UniProt Q9HCT0). As to the kind of experiment: binders of human FGF22 protein, primary screen, FGF22 synaptogenesis inhibitor project, biophysical, thermal shift, single point (AID 651658). As to conditions: recombinant FGF22 thermal shift, SYPRO orange fluorescence; at 9.99 µM; hits give high values; percent of sucrose octasulfate shift, DMSO zero.
Chain of Fibroblast growth factor 22 (Homo sapiens) (Q9HCT0 whole entry, looked up): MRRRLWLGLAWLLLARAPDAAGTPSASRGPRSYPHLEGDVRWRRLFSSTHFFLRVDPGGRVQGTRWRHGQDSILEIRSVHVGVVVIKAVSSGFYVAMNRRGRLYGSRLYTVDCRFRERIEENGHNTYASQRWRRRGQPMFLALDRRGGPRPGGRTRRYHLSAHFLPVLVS
Regarding `CCC(C)N(C(=O)CSc1nnnn1-c1ccccc1OC)C1CCS(=O)(=O)C1` (configuration not stated), the activity (Tm shift, normalised) is -0.269%.

On to `Cc1ccc(C(=O)N/C(=C/c2cccs2)C(=O)NCC2CCCO2)cc1` (configuration not stated), for which the activity (Tm shift, normalised) is 42.9% (active).

In the case of `CCC(=O)N1[C@@H](CO)[C@@H](c2ccc(C3=CCCC3)cc2)C12CN(C(=O)COC)C2`, the activity (Tm shift, normalised) is 0.109%.

As for `CC=Cc1ccc2n(c1=O)C[C@@H]1[C@@H](CO)[C@H](C(=O)N[C@H](C)c3ccccc3)N(C(=O)c3cnccn3)[C@H]21` (mixture of isomers), the activity (Tm shift, normalised) is -0.323%.

As to `CC(Sc1nncn1C)C(=O)Nc1cc(C(F)(F)F)ccc1N1CCOCC1` (configuration not stated), the activity (Tm shift, normalised) was 43% (active).

As for `N#C[C@@H]1[C@@H](c2ccccc2)[C@H](CO)N1C(=O)c1cc(Cl)cc(Cl)c1`, the activity (Tm shift, normalised) is -0.051%.

For the compound `Cc1ccc(S(=O)(=O)NCC(=O)NNC(=O)c2ccc(Br)cc2)cc1C`, the activity (Tm shift, normalised) is 43.7% (active).

Take `O=C(NCCN1CCOCC1)c1ccc2c(c1)N(Cc1cccc(Cl)c1)C(=O)c1ccccc1S2(=O)=O`: the activity (Tm shift, normalised) was -0.426%.

Consider `Nc1nonc1-n1nnc(C(=O)N/N=C/C2CCCCC2)c1-c1ccccc1`, for which the activity (Tm shift, normalised) was 0.34%.

Turning to `CO[C@H]1CC[C@H]2CCN(C)C(=O)C[C@@H](c3ccccc3)CN(C)C(=O)c3cccc(C#N)c3OC[C@@H]1O2`, the activity (Tm shift, normalised) is 0.156%.

On to `N#CCSc1nc(-c2ccccc2)nc2ccc(F)cc12`, for which the activity (Tm shift, normalised) is -0.193%.

`COC(=O)C1=CN(c2c(C)cc(C)cc2C)C(N)=C(C#N)C1c1cccc(F)c1` (configuration not stated): the activity (Tm shift, normalised) was -0.26%.

Regarding `NC(c1ccccc1)c1csc(NC(=O)Nc2cccc(C(F)(F)F)c2)n1` (configuration not stated), the activity (Tm shift, normalised) was -0.154%.

`CC(CC(=O)O)CC(=O)NNC(=O)c1cccc(Br)c1` (configuration not stated): the activity (Tm shift, normalised) is -0.089%.

For the compound `CCNC(=O)c1cc2c(c(-c3cccc(C4=CCCC4)c3)n1)[C@H](CCO)N([S@@](=O)C(C)(C)C)C2`, the activity (Tm shift, normalised) is 0.297%.

Take `CCCNC(=O)C[C@@H]1CC[C@H]2[C@@H](COC[C@@H](O)CN2Cc2ccccc2F)O1`: the activity (Tm shift, normalised) was 0.109%.

Turning to `Cc1ccc(C(=O)NNC(=O)c2ccc3c(c2)OCCO3)cc1`, the activity (Tm shift, normalised) is -0.233%.

Turning to `COCC(=O)Nc1ccc2c(c1)OC[C@H](C)N(Cc1ccccc1)C[C@H](C)[C@@H](OC)CN(C)C2=O`, the activity (Tm shift, normalised) is -0.276%.

`C[C@@H]1CN([C@H](C)CO)S(=O)(=O)c2ccc(-c3ccccc3)cc2O[C@@H]1CN(C)C(=O)CC1CC1`: the activity (Tm shift, normalised) is -0.061%.

For the compound `COc1ccc(S(=O)(=O)Nc2ccc3c(c2)CC(=O)N([C@H](C)CO)C[C@H](C)[C@@H](CN(C)C(=O)NC(C)C)O3)cc1`, the activity (Tm shift, normalised) was -0.229%.

On to `COC(=O)c1cc(C(=O)N(Cc2ccccc2)c2ccccn2)cc([N+](=O)[O-])c1`, for which the activity (Tm shift, normalised) is 0.167%.

For `O=C(COc1ccc([N+](=O)[O-])cc1)Nc1cccc(C(=O)Nc2ccccc2C(=O)O)c1`, the activity (Tm shift, normalised) was 1.4% (active).

In the case of `CC1(C)CC(=O)C(C2c3ccccc3S(=O)(=O)c3ccccc32)C(=O)C1`, the activity (Tm shift, normalised) was 42.9% (active).

As for `S=C(c1ccc(-c2ccccc2)o1)N1CCCCC1`, the activity (Tm shift, normalised) is 43.4% (active).

Turning to `O=C(Nc1ccccc1)N1C[C@@H]2[C@H](c3ccccc31)[C@H](CO)N2C(=O)c1ccccn1`, the activity (Tm shift, normalised) was -1.73%.

`O=C(Nc1ccccc1)Nc1nc2ccccc2s1`: the activity (Tm shift, normalised) was 43.2% (active).

As for `Cc1ccc(NNC(=O)c2cccs2)cc1Cl`, the activity (Tm shift, normalised) is -0.036%.

Consider `Cc1ccc(S(=O)(=O)NCC[C@H]2CC[C@H](NC(=O)c3ccccn3)[C@@H](CO)O2)cc1`, for which the activity (Tm shift, normalised) was -0.462%.

Take `CN(C(=O)c1cc2c(=O)n3ccccc3nc2s1)C1CCCCC1`: the activity (Tm shift, normalised) is -0.192%.

Consider `Cc1ccc(S(=O)(=O)Nc2nc(C)cc(-n3nc(C)cc3C)n2)cc1`, for which the activity (Tm shift, normalised) was 0.134%.

On to `COc1ccccc1NC(=O)CN(c1ccccc1OC)S(=O)(=O)c1ccccc1`, for which the activity (Tm shift, normalised) is -0.013%.

Regarding `COc1ccc(CNC(=O)CCN2C(=O)c3ccccc3C2=O)cc1`, the activity (Tm shift, normalised) is -0.249%.

Consider `CN1[C@H](C(=O)N2CCc3ccccc3C2)[C@@H](CO)[C@@H]2Cn3c(ccc(-c4cncnc4)c3=O)[C@@H]21`, for which the activity (Tm shift, normalised) was 0.086%.

Consider `O=C(CCSc1ccccc1)N1CCN(c2ccccc2F)CC1`, for which the activity (Tm shift, normalised) was 0.121%.

Consider `CCc1ccccc1NC(=O)CN(C)S(=O)(=O)c1ccc2c(c1)c(=O)n(C)c(=O)n2C`, for which the activity (Tm shift, normalised) is -0.036%.

`COc1ccc(Cn2c(=O)oc3ccccc32)cc1`: the activity (Tm shift, normalised) is -0.205%.

Turning to `COCc1c(N)c(C)nc(Cl)c1C#N`, the activity (Tm shift, normalised) was 43% (active).

Turning to `C/C(=N\OC(=O)c1ccccc1)c1c(C)nc2cc(C)ccn12`, the activity (Tm shift, normalised) is 44.6% (active).

For the compound `CCS(=O)(=O)NCC[C@H]1CC[C@@H](NC(=O)Nc2cc(Cl)cc(Cl)c2)[C@@H](CO)O1`, the activity (Tm shift, normalised) was 0.003%.

Take `Cc1cc(Cl)ccc1OCCCC(=O)Nc1cccc(-n2cnnn2)c1`: the activity (Tm shift, normalised) was 0.032%.

For the compound `COC(=O)c1c(C)[nH]c(C)c1-c1ccc([N+](=O)[O-])cc1`, the activity (Tm shift, normalised) is 0.028%.

With `O=C(C[C@H]1CC[C@@H]2[C@H](COC[C@@H](O)CN2C(=O)Nc2ccc(C(F)(F)F)cc2)O1)NCCc1ccncc1`, the activity (Tm shift, normalised) is -0.088%.

For the compound `N#Cc1c(NC(=O)CCCl)sc2c1CCCCC2`, the activity (Tm shift, normalised) was 43% (active).

As to `Cc1cc(C)cc(N(CC(=O)NC2CCCC2)C(=O)CCC(=O)Nc2cc(C)on2)c1`, the activity (Tm shift, normalised) is -0.343%.

Regarding `COc1cc(NC(=O)COC(=O)c2cnc(C)cn2)c(C)cc1[N+](=O)[O-]`, the activity (Tm shift, normalised) was 43.3% (active).

For `O=C(NC1Cc2ccccc2C1)[C@@H]1[C@@H](CO)[C@@H]2Cn3c(ccc(C4=CCCC4)c3=O)[C@H]1N2CC1CC1`, the activity (Tm shift, normalised) was 0.451%.

Regarding `O=C(OCC(=O)N1CCN(C(=O)c2ccco2)CC1)c1cccc(O)c1`, the activity (Tm shift, normalised) is 0.05%.

In the case of `COc1cccc(S(=O)(=O)N2CCC3(CC2)CN[C@H](CO)c2c3c3ccc(OC)cc3n2C)c1`, the activity (Tm shift, normalised) was 0.197%.

On to `Cc1cc(C)n(CC(=O)Nc2ccc([N+](=O)[O-])cc2)n1`, for which the activity (Tm shift, normalised) is -0.311%.

On to `Cc1ccc(S(=O)(=O)N(C)C[C@@H]2Oc3ccc(NS(=O)(=O)c4cccs4)cc3C(=O)N([C@@H](C)CO)C[C@H]2C)cc1`, for which the activity (Tm shift, normalised) is -0.456%.

As to `CN1c2ccc(-c3ccc(F)cc3)cc2[C@@H]2[C@@H](CCN2C(=O)c2cccnc2)[C@H]1CO`, the activity (Tm shift, normalised) was -0.025%.

On to `CCNC(=O)C1(C)CCCN(C(=O)c2ccc3ccccc3n2)C1` (configuration not stated), for which the activity (Tm shift, normalised) is -0.027%.

For the compound `CCN(Cc1ccncc1)C(=O)CCc1ccccc1`, the activity (Tm shift, normalised) is 0.094%.

Take `COc1ccc(/C=C(/NC(=O)c2ccccc2)C(=O)Nc2cccc(C(=O)O)c2)cc1`: the activity (Tm shift, normalised) is -0.131%.

Take `Cc1ccc(CN2CCN(/N=C/c3cccnc3)CC2)c(C)c1`: the activity (Tm shift, normalised) was 0.311%.

Turning to `C[C@@H]1CN([C@@H](C)CO)S(=O)(=O)c2ccc(/C=C/c3ccccc3)cc2O[C@H]1CN(C)C(=O)C1CC1`, the activity (Tm shift, normalised) is -0.835%.

In the case of `O=c1ccnc(Nc2ccc(Cl)cc2)[nH]1`, the activity (Tm shift, normalised) is 0.494%.

As to `C[C@H](CO)N1C[C@H](C)[C@H](CN(C)C)Oc2ncc(-c3ccncc3)cc2C1=O`, the activity (Tm shift, normalised) was -0.058%.

Regarding `CCc1nnc(NS(=O)(=O)c2ccc(NC(=S)NC(=O)/C=C/c3cccs3)cc2)s1`, the activity (Tm shift, normalised) was 43.7% (active).

With `NS(=O)(=O)c1ccccc1NC(=O)c1c(O)c2ccccc2[nH]c1=O`, the activity (Tm shift, normalised) was 0.089%.

For the compound `O=C(COc1ccc(Br)cc1)OCC(=O)c1ccc[nH]1`, the activity (Tm shift, normalised) is -0.019%.

For `CS(=O)(=O)N1[C@H](C#N)[C@H](c2ccccc2-c2ccc(F)cc2)[C@@H]1CO`, the activity (Tm shift, normalised) was 0.124%.

In the case of `N#Cc1cnn2cc(CCN3CCOCC3)c(-c3ccc(F)cc3)nc12`, the activity (Tm shift, normalised) is 43.1% (active).

With `CCC(C)N(C(=O)COC(=O)c1nc(Cl)ccc1Cl)C1CCS(=O)(=O)C1` (configuration not stated), the activity (Tm shift, normalised) is 0.546%.

Consider `C[C@H](CO)N1C[C@H](C)[C@@H](CN(C)Cc2ccc(C(=O)O)cc2)Oc2ccc(NC(=O)Cn3cnnn3)cc2CC1=O`, for which the activity (Tm shift, normalised) is -0.125%.

On to `O=C(CSc1nnc(-c2ccncc2)o1)NCc1ccc(Cl)cc1`, for which the activity (Tm shift, normalised) was 43.9% (active).

As to `OCCN1CCN(C(=S)c2ccc(-c3ccccc3)cc2)CC1`, the activity (Tm shift, normalised) was -0.171%.

For `O=C(N/N=C/c1ccc(Cl)c(Cl)c1)c1ccc2nc[nH]c2c1`, the activity (Tm shift, normalised) is 1.65% (active).

In the case of `COCC(=O)N1[C@@H](CO)[C@H](c2ccccc2)C12CN(C(=O)NC1CCCCC1)C2`, the activity (Tm shift, normalised) was 0.045%.

As for `C[C@H](CO)N1C[C@H](C)[C@H](CN(C)C(=O)C2CC2)OCc2ccccc2-c2ccccc2C1=O`, the activity (Tm shift, normalised) is 0.103%.

With `Cc1ccc(NC(=O)C(c2ccccc2)N2CCN(C(=O)c3ccco3)CC2)cc1` (configuration not stated), the activity (Tm shift, normalised) is -0.162%.

As for `COCC#Cc1ccc([C@H]2[C@H]3CN(Cc4ccncc4)CCCCN3[C@H]2CO)cc1`, the activity (Tm shift, normalised) was 0.633%.

Consider `N#Cc1cccc(Nc2c3c(nc4ccccc24)CCCC3)c1`, for which the activity (Tm shift, normalised) is 0.042%.

Consider `C[C@H](CO)N1C[C@H](C)[C@@H](CN(C)C(=O)Nc2ccc3c(c2)OCO3)Oc2ccc(NS(=O)(=O)c3ccc(Cl)cc3)cc2C1=O`, for which the activity (Tm shift, normalised) was 0.554%.

In the case of `CSc1ccc(/C=N/NC(=O)c2cccc(Cl)c2)cc1`, the activity (Tm shift, normalised) was 0.743%.

For `O=C(COC(=O)c1ccc2c(c1)OCCO2)NCc1ccccc1Cl`, the activity (Tm shift, normalised) is -0.43%.

As to `CCC1([N+](=O)[O-])COC(c2ccc(C(C)C)cc2)OC1` (configuration not stated), the activity (Tm shift, normalised) was 0.068%.

These data come from PubChem BioAssay AID651658 (Broad Institute, 2012).
